Results with a measured potency or affinity are listed apart.

This passage reports binding signal results from patent US20230313203, “FLUOROARABINO NUCLEIC ACID (FANA) […] THAT BIND SARS-2 RECEPTOR BINDING DOMAIN AND BLOCK BINDING TO THE ACE2 […] RECEPTOR” (University of Maryland, College Park, published 2023).

This assay concerns the target SARS-CoV-2 spike receptor binding domain (Wuhan) (SARS-CoV-2, UniProt P0DTC2 P0DTC2:319-541). The assay is described as follows: inhibition. The settings on record: XNA; first 20 nt DNA, rest FANA (SEQ ID NO 3).

“AAAAGGTAGTGCTGAATTCGUCGAACUAAUCCGAAUUGAUGGCAUAAAAAGCAUGUUUAGUUCGCUAUCCAGUUGGCCU” yielded a binding signal of approximately 3 fold weaker.
